Mtb UGM inh: inhibitors of M. tuberculosis UDP-galactopyranose mutase | P9WIQ1 | purified UGM, fluorescence polarization probe displacement | inhibition, % at 10 µM | 0.06% of 320,000 active | AID 504406; in the data active = inhibition above about 10%, passing the limit was not always enough
RecA intein inh: Mtb RecA intein splicing inhibition; inhibition, % (concentration not given with the values); cell-free RecA intein splicing, fluorescence; 0.75% of 290,000 active; in the data active = inhibition above about 30%;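 also: 0% = vehicle wells and 100% = reference inhibitor control wells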
Mtb bLac sens: beta-lactam sensitization of Mtb H37Rv. M. tuberculosis H37Rv growth with meropenem, percent inhibition. inhibition, % at 25 µM. 0.27% of 330,000 active. AID 434955; call rule not given here;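 also: growth measured after seven days incubation then overnight dye step; 0% = bacteria only wells and 100% = bacteria with antibiotic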
Rv3671c inh: inhibitors of M. tuberculosis serine protease Rv3671c. inhibition, % at 5.96 µM. P9WHR9. 0.048% of 320,000 active. AID 2606; in the data active = inhibition above about 38%;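 also: extracellular domain of Rv3671c used as enzyme; 0% = enzyme with DMSO and 100% = no enzyme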
FBA Mtb inh: Mtb fructose-bisphosphate aldolase inhibition; purified M. tuberculosis FBA, fluorescence read-out; inhibition, % at 1 µM; 2.3% of 360,000 active; AID 588726; in the data active = inhibition above about 27%;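 also: 0% = vehicle and 100% = reference inhibitor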
Target sequence (P9WQA3 whole entry, looked up): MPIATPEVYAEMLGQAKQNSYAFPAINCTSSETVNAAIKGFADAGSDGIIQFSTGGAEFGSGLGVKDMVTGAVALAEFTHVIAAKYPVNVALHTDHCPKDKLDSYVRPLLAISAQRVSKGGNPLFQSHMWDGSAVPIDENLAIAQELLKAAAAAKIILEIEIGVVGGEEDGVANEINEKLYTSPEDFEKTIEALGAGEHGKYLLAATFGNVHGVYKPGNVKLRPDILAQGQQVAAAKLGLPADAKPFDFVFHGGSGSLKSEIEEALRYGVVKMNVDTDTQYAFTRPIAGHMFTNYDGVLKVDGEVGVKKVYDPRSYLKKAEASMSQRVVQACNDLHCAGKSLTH
GDH-TPI counter: inhibits GDH-TPI coupling enzymes, artifact for Mtb FBA screen; GDH-TPI coupled enzyme counterscreen, NADH absorbance; inhibition, % at 4.8 µM; 1.2% of 360,000 active; AID 588335; in the data active = inhibition above about 30%;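 also: 0% = DMSO wells and 100% = wells lacking the enzyme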
Numbers without * were called inactive; i = inactive; nt = not tested or not shown; + = active, no number. The list is not random: actives were taken first. Their share in the collection is about 4%.

SMILES | Mtb UGM inh | RecA intein inh | Mtb bLac sens | Rv3671c inh | FBA Mtb inh | GDH-TPI counter
O=C(CSC1=NCCN1)NC(c1ccccc1)c1ccccc1 | -1 | nt | -1 | 2 | -1 | -6
O=C(c1cccnc1)c1cc2ccccc2[nH]1 | -4 | -2 | -4 | 8 | 0 | 35*
CN(C)c1ccc(-c2nc3ccccc3n2C)cc1 | -3 | -2 | -5 | -2 | + | 18
O=C(NNc1c2ccccc2nc2ccccc12)c1ccc(Cl)cc1 | 2 | -5 | 9 | -2 | 18 | 10
CCOc1ccccc1Oc1coc2cc(OC(=O)N(C)C)ccc2c1=O | 3 | 4 | 1 | -13 | -1 | 3
Cc1noc(NS(=O)(=O)c2ccc(N/C=C/C(=O)c3cccnc3)cc2)c1C | 0 | 0 | 3 | 4 | 0 | 34*
O=c1[nH]c2cc(Cl)cc([N+](=O)[O-])c2c2ccc(Cl)cc12 | nt | nt | nt | nt | -1 | 1
CCOc1ccc(C2OC34CCCCC3C(C#N)(C#N)C2(C#N)C(=N)O4)cc1OC (stereo unspecified) | -1 | -304 | 2 | 37 | 75* | -3
Cc1cc(C)nc(NS(=O)(=O)c2ccc(N/C=C/C(=O)c3ccc(Cl)cc3)cc2)n1 | nt | -4 | 23 | -16 | 1 | 32*
CN(C)Cc1ccccc1-c1cccc2nccn12 | nt | nt | nt | nt | 142* | 9
COC(=O)Cc1c[nH]c2cccc(OCC(O)CN(Cc3ccc([N+](=O)[O-])cc3)C(C)(C)C)c12 (stereo unspecified) | 1 | 4 | 1 | 1 | -1 | 0
O=C(NCc1ccc(F)cc1)c1cccc2c1C(=O)c1ccc(N3CCC(Cc4ccccc4)CC3)cc1S2(=O)=O | 33* | nt | 6 | -23 | 2 | 14
Cc1c2c(n3c(nc4ccccc43)c1C#N)N(CCCN(C)C)CC2 | 1 | i | -4 | -1 | 141* | 7
Cc1cc(C(=O)c2ccc(Cl)cc2)c(NC(=O)CCl)s1 | -3 | 33* | 96 | -14 | 1 | 5
COc1ccc(OC)c(/C=N/NC(=O)c2cc3c(OC)cc(OC)cc3[nH]2)c1 | 2 | 0 | 2 | 27 | 11 | 22
